Laboratory results from PubChem BioAssay (NCATS).
Results filed as inconclusive are left out. A call without a number means that no potency is given here. Activity calls are given as the source filed them. Calls follow the shape of the dose curve; as a rule, active = well fitted inhibition curve with a large enough effect; inconclusive = small, poorly fitted or top-dose-only effect; inactive = flat fitted curve, though single readings scatter.

Experiment: P-glycoprotein substrates identified in KB-8-5-11 adenocarcinoma cell line, qHTS therapeutic library screen (AID 1346987); also: nearly all actives have a fitted effect of over 65% in size
Details: KB-8-5-11 (P-gp overexpressing) viability, CellTiter-Glo, 72 h; series mostly up to 44.5 µM
Procedure, shortened: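 KB-8-5-11, a colchicine-selected P-gp-overexpressing KB-3-1 subline, was grown without colchicine for the assay. Cells were seeded at 500 cells/well, dosed in concentration-response and incubated 72 h at 37 degree C, 5% CO2. Viability was read by CellTiter-Glo luminescence.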
Potency is read from the fitted curve at half-maximal effect.

Compound | Potency | outcome
CCn1c(=O)n([C@H]2CCCN(c3nccc(-c4cc5ccccc5o4)n3)C2)c2ccccc21 | inactive | –
CCOC(=O)N1CCC(N2CCC[C@@H](NC(=O)c3ccccc3C)C2)CC1 | inactive | –
Cc1cc(C)c(S(=O)(=O)n2cc(C)cc2C)c(C)c1 | inactive | –
NCCCC[C@H](NC(=O)[C@@H]1CCCN1C(=O)[C@@H]1CSSC[C@H](N)C(=O)N[C@@H](Cc2ccccc2)C(=O)N[C@@H](Cc2ccccc2)C(=O)N[C@@H](CCC(N)=O)C(=O)N[C@@H](CC(N)=O)C(=O)N1)C(=O)NCC(N)=O | inactive | –
O=C(CO)[C@@H](O)[C@H](O)[C@H](O)CO | inactive | –
CC(C)(S)C(=O)N[C@@H](CS)C(=O)O | inactive | –
CCO[C@H]1CN(C2CCC(O)(c3ccc4c(c3)OCO4)CC2)C[C@@H]1NC(=O)CNC(=O)c1cccc(C(F)(F)F)c1 (some centres undefined) | inactive | –
Cc1c(O)cc2c(c1C)O[C@](C)(CCC[C@H](C)CCC[C@H](C)CCCC(C)C)CC2 | inactive | –
C=C1CO[C@@]2(O[C@H]3CC4C5CC=C6C[C@@H](O)C[C@@H](O[C@@H]7OC[C@H](O)[C@H](O[C@@H]8OC[C@@H](O)[C@H](O)[C@H]8O)[C@H]7O[C@@H]7O[C@@H](C)[C@H](OC(C)=O)[C@@H](OC(C)=O)[C@H]7OC(C)=O)[C@]6(C)C5CC[C@]4(C)[C@@H]3[C@@H]2C)[C@@H](O)[C@H]1OC1OC(C)C(O)C(O)C1O (some centres undefined) | – | inactive [at 9.29 µM]
C=CCNC1=C2C[C@@H](C)C[C@H](OC)[C@H](O)[C@@H](C)/C=C(\C)[C@H](OC(N)=O)[C@@H](OC)/C=C\C=C(/C)C(=O)NC(=CC1=O)C2=O | 16.4 µM (active) | –
C=C1/C(=C/C=C2\CCC[C@@]3(C)C2CCC3[C@H](C)/C=C/[C@@H](O)C2CC2)C[C@@H](O)C[C@@H]1O (some centres undefined) | inactive | –
COc1ccc(NC(=O)c2ccc(C(=N)N(C)C)cc2)c(C(=O)Nc2ccc(Cl)cn2)c1 | inactive | –
CC1(CO)CC(O)[C@]2(C(=O)O)CCC34CC3(C=CC3[C@]5(C)C(CC[C@]34C)C(C)(CO)[C@@H](O)[C@H](O)[C@@H]5O)C2C1 (some centres undefined) | inactive | –
Cc1ccc(C(=O)Nc2ccc(CN3CCN(C)CC3)c(C(F)(F)F)c2)cc1C#Cc1cnc2[nH]ncc2c1 | 20.6 µM (active) | –
COc1cc(O)cc(/C=C/c2cccc(O)c2)c1 | inactive | –
FC(F)(F)c1ccc(CNc2ccc(Cc3c[nH]c4ncc(Cl)cc34)cn2)cn1 | 14.6 µM (active) | –
C=C1[C@H]2CC[C@H](C(=O)O)[C@@]23CC[C@H](C3)C1(C)C | inactive | –
CC(=O)OC[C@]12[C@H](OC(C)=O)[C@H](OC(=O)c3ccccc3)[C@@H]3[C@@H](OC(C)=O)[C@]1(OC3(C)C)[C@H](C)C[C@H](OC(C)=O)[C@@H]2OC(=O)c1ccccc1 | inactive | –
COc1cc(C#N)ccc1S(=O)(=O)Nc1ccc2c(c1)cc(C)c(=O)n2C | inactive | –
O=c1nc(-c2ccccn2)sc2ccccc12 | inactive | –

Compound | Potency | outcome
Cc1cc(OCCCS(C)(=O)=O)cc(C)c1-c1cccc(COc2ccc(C3=CC(=O)NS3=O)cc2)c1 (centres undefined) | inactive | –
Cc1csc(N(C(=O)CSc2ccc(-c3ccccc3)nn2)C2CC2)n1 | inactive | –
C[C@H]1[C@H](/C=C/c2ccc(-c3ccccc3C#N)cn2)[C@@H]2[C@@H](C)OC(=O)[C@@H]2C[C@@H]1C | 16.4 µM (active) | –
COCC(c1ccc(C(F)(F)F)cc1)N1CCN(C2(C)CCN(C(=O)c3c(C)ncnc3C)CC2)CC1C (centres undefined) | inactive | –
CC(C)(C)CC(=O)OCC(=O)[C@@]12OC(C)(C)O[C@@H]1C[C@H]1[C@@H]3CCC4=CC(=O)C=C[C@]4(C)[C@@]3(F)[C@@H](O)C[C@@]12C | inactive | –
CCCN1CCC=C(c2cc(-c3ccc(C)cc3)no2)C1 | inactive | –
CCN1CCN(Cc2ccc(NC(=O)c3ccc(C)c(Oc4ncnc5[nH]c(C)cc45)c3)cc2C(F)(F)F)CC1 | 20.6 µM (active) | –
N#Cc1cc(CN2CCC(Nc3ncnc4sc(Cl)cc34)CC2)ccc1F | 9.2 µM (active) | –
COc1cc2nc(C3CC3)nc(N3CCN(c4ccccc4OC)CC3)c2cc1OC | 20.6 µM (active) | –
CCOC(=O)[C@H](CCc1ccccc1)N[C@H]1CCCN2CCC[C@@H](C(=O)O)N2C1=O | inactive | –
CC(C)(C)NC(=O)[C@H]1CC[C@H]2[C@@H]3CC[C@H]4NC(=O)CC[C@]4(C)[C@H]3CC[C@]12C | inactive | –
COc1c(C(O)CC(C)C)ccc2c1C(=O)OCc1cc(C)cc(O)c1O2 (centres undefined) | inactive | –
CC(=O)OCC(=O)[C@@]1(O)[C@H](C)C[C@H]2[C@@H]3C[C@H](F)C4=CC(=O)C=C[C@]4(C)[C@H]3[C@@H](O)C[C@@]21C | inactive | –
CCCC(=O)N1CCCN(c2nc(N)c3cc(OC)c(OC)cc3n2)CC1 | inactive | –
O=C(O)C1=CO[C@@H](O[C@@H]2O[C@H](CO)[C@@H](O)[C@H](O)[C@H]2O)[C@@H]2C(CO)=CC[C@H]12 | inactive | –
C[C@@H](O[C@H]1OCCN(Cc2nn(P(=O)(O)O)c(=O)[nH]2)[C@H]1c1ccc(F)cc1)c1cc(C(F)(F)F)cc(C(F)(F)F)c1 | inactive | –
C=C[C@]1(C)C[C@H](O)[C@H]2C(=C)C(=O)O[C@@H]2[C@H]1C(=C)CO | inactive | –
C[N+](C)(CCCCCC[N+](C)(C)C1c2ccccc2-c2ccccc21)C1c2ccccc2-c2ccccc21 | inactive | –
COc1cccc(OCCCN)c1-c1cc(Nc2cnc(C#N)cn2)n[nH]1 | 1.3 µM (active) | –
